Data from PubChem BioAssay (NCI).
This is part of a sample that, as a whole, favours compounds with a hit. Of some 83,000 tested, about 20% had one in any assay.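 Each cell line was grown in a 96-well plate and treated with one concentration of compound for 48 hours. Values below 10 were considered active.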 Values without a mark were called inactive. Active and inactive are the calls of the source.

Assays:
Test in all cases: NCI-60 one-dose screen, 48 h (100 = growth as untreated, 0 = no growth, -100 = all killed)
Conditions in all cases: 10 µM unless noted
RPMI-8226 leukemia = test system: RPMI-8226 leukemia
OVCAR-8 ovarian = test system: OVCAR-8 ovarian
OVCAR-5 ovarian = test system: OVCAR-5 ovarian
OVCAR-4 ovarian = test system: OVCAR-4 ovarian
SK-OV-3 ovarian = test system: SK-OV-3 ovarian
IGROV1 ovarian = test system: IGROV1 ovarian
OVCAR-3 ovarian = test system: OVCAR-3 ovarian
HS 578T breast = test system: HS 578T breast
NCI/ADR-RES ovarian = test system: NCI/ADR-RES ovarian
T-47D breast = test system: T-47D breast
BT-549 breast = test system: BT-549 breast
MDA-MB-435 melanoma = test system: MDA-MB-435 melanoma
SW-620 colon = test system: SW-620 colon
MCF7 breast = test system: MCF7 breast
HCT-116 colon = test system: HCT-116 colon
HCC-2998 colon = test system: HCC-2998 colon
KM12 colon = test system: KM12 colon

Compound	growth (RPMI-8226 leukemia)	growth (OVCAR-8 ovarian)	growth (OVCAR-5 ovarian)	growth (OVCAR-4 ovarian)	growth (SK-OV-3 ovarian)	growth (IGROV1 ovarian)	growth (OVCAR-3 ovarian)	growth (HS 578T breast)	growth (NCI/ADR-RES ovarian)	growth (T-47D breast)	growth (BT-549 breast)	growth (MDA-MB-435 melanoma)	growth (SW-620 colon)	growth (MCF7 breast)	growth (HCT-116 colon)	growth (HCC-2998 colon)	growth (KM12 colon)
O=C1Nc2cc(Cl)ccc2/C1=C\c1ccc(OCc2ccc(Br)cc2F)cc1	-24.3% (active)	-36.7% (active)	6.67% (active)	-54.3% (active)	-36.9% (active)	-88.8% (active)	-64.7% (active)	-26.1% (active)	-0.106% (active)	-23.9% (active)	-69.3% (active)	-37.7% (active)	-49.7% (active)	9.35% (active)	-95% (active)	17%	-31.9% (active)
COc1cccc(COc2ccc(/C=C3/C(=O)Nc4cc(Cl)ccc43)cc2)c1	78%	90.8%	96.1%	96.6%	100%	87.6%	105%	91%	90.3%	80.6%	106%	99.9%	97.5%	70.7%	93.7%	102%	97.1%
CCOC(=O)c1c(Nc2ccccc2)nn2c(N)c(C#N)c(-c3ccccc3)nc12	68.8%	94%	109%	82.5%	108%	90.2%	94.5%	75.2%	88.7%	55.5%	95%	75.3%	81.6%	60.1%	–	97%	–
Nc1nc(N)c2c(n1)NC(c1ccc(F)cc1)CC(c1ccc(Nc3nc(NCCO)nc(Nc4ccc(Cl)cc4)n3)cc1)=N2 (stereo unspecified)	-37.6% (active)	29%	72%	3.03% (active)	84%	-25.9% (active)	14.1%	42.8%	64.5%	60%	42.7%	-71.4% (active)	-52.8% (active)	-66.5% (active)	–	-80.4% (active)	-16.9% (active)
Cn1cc(-c2cc(N)n3nc(-c4cn(C)c5ccc(Br)cc45)cc3n2)c2cc(Br)ccc21	64.3%	86.8%	100%	86.1%	110%	76.4%	109%	111%	86.5%	101%	105%	30.8%	1.21% (active)	1.35% (active)	–	82.5%	64.8%
Cn1ccnc1C(=O)/C=C/c1ccc(NC(=O)Nc2ccccc2)cc1	8.95% (active)	-1.17% (active)	14.8%	42.7%	13.3%	19.2%	6.45% (active)	5.48% (active)	22.2%	15.7%	-3.85% (active)	-13.3% (active)	2.15% (active)	6.81% (active)	–	-22% (active)	1.03% (active)
COc1cc(/C=C/C(=O)c2ccc(C(F)(F)F)cc2)ccc1Oc1nc(NCCO)nc(N2CCOCC2)n1	-16.1% (active)	95.9%	101%	96%	101%	92.5%	109%	82%	96.7%	83.5%	92.9%	78.9%	-3.75% (active)	17%	–	104%	62.4%
Cc1cccc2sc(/N=C(\N)C(Cl)(Cl)Cl)nc12	105%	102%	119%	97.4%	101%	98.3%	115%	97.1%	108%	74.8%	117%	103%	103%	–	101%	111%	97.5%
OC1CCN(CCCOc2c3ccc(Cl)cc3nc3c2oc2ccc(Cl)cc23)CC1	-8.79% (active)	27.7%	-28.1% (active)	55%	50.8%	9.03% (active)	46.5%	20.5%	32.4%	52.3%	46.6%	-70.4% (active)	-82.6% (active)	-79.7% (active)	12.3%	36.8%	-74.3% (active)
